Hits are enriched below; roughly 28% of the tested compounds scored in any of these assays.
CYP2C9 inh: inhibitors of human CYP2C9; inhibition, % at 5 µM; CYP2C9 Supersomes, luciferin-H conversion, luminescence; 20% of 96,000 active; P11712;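 active means blocking of liver enzyme CYP2C9 beyond about 50% at 5 µM, limit read from the data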
Target sequence (P11712 whole entry, looked up): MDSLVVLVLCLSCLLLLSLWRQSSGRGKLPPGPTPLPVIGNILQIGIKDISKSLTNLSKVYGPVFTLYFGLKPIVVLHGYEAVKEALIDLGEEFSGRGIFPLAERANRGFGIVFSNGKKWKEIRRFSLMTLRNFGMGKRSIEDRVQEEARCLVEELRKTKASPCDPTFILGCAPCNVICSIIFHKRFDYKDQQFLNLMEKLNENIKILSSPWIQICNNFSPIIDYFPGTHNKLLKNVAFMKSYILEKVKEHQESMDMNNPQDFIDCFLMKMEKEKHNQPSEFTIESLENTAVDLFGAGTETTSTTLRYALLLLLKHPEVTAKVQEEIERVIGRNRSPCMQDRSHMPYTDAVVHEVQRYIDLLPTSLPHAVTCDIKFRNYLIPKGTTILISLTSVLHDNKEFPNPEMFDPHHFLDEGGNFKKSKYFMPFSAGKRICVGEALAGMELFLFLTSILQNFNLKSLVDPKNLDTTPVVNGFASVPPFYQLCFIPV
hDAT+cocaine: modulates human dopamine transporter uptake under cocaine; B-score at 10 µM; Q01959; AID 449768; LLC-PK1 hDAT cells, [14C]-dopamine uptake with cocaine IC80; actives deviate in either direction; 1.3% of 110,000 active;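 active means Z score or B-score, a plate-position-corrected score, falls beyond the plate's 99.7% confidence bounds, in either direction; inactive means both scores lie inside the 99.7% bounds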;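 further: scored against the spread of the other compound wells on the same plate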
CYP2C19 act: increases human CYP2C19 enzyme activity; AID 1025; P33261; recombinant CYP2C19, luciferin-H EGE luminescence; stronger effect = higher value; 0 = fully inhibited enzyme, 1 = untreated enzyme; activation factor at 5 µM; 96,000 tested, under 10 active;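 active means activation factor of at least 2 at 5 µM in the primary screen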;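 further: 0 = wells with 2.5 mM tranylcypromine and 1 = vehicle-only wells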
CYP2C19 inhib: inhibitors of human CYP2C19; inhibition, % at 5 µM; AID 778; CYP2C19 Supersomes, luciferin-H EGE luminescence, 30 min; P33261; 21% of 96,000 active;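 active means CYP2C19 inhibition above a set limit at 5 µM in the primary screen, cut at about 50% in these data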;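 further: plate controls were negative control wells for no effect and 2.5 mM tranylcypromine positive control for full effect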
CYP2C9 activ: activators of human CYP2C9 | P11712 | recombinant CYP2C9, luciferin-H conversion, luminescence; stronger effect = higher value; factor 1 = untreated enzyme, 0 = blocked | activation factor at 5 µM | 1.4% of 96,000 active | AID 1024;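 active means activation factor of 2 or more for CYP2C9 at a 5 µM dose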;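 further: 0 = sulfaphenazole-blocked wells and 1 = vehicle-only wells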
D1 allo mod: D1 dopamine receptor (human) allosteric modulation; P21728; HEK293 D1, CRE-luciferase, dopamine EC30 potentiation; actives deviate in either direction; B-score at 10 µM; 5.9% of 58,000 active;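 active means luminescence count or its row- and column-corrected plate score outside the 99.7% band of the plate's sample wells, on either side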
An asterisk follows results filed as active; x = no result given.

SMILES	CYP2C9 inh	hDAT+cocaine	CYP2C19 act	CYP2C19 inhib	CYP2C9 activ	D1 allo mod
CCN(CC)c1nc(SCC(=O)O)nc(N(CC)CC)n1	6	1.2	1	3	0.9	1
CC[C@@H]1C=C(C)C[C@H](C)C[C@H](OC)[C@H]2O[C@@](O)(C(=O)C(=O)N3CCCC[C@H]3C(=O)O[C@H](/C(C)=C/[C@@H]3CC[C@@H](O)[C@H](OC)C3)[C@H](C)[C@@H](O)CC1=O)[C@H](C)C[C@@H]2OC	x	2.8	x	x	x	x
NC(=O)c1ccsc1NC(=O)c1cccs1	x	1.3	x	x	x	2.2
COCc1cc(C)nc(SCC(=O)Nc2cccc3cccnc23)c1C#N	16	0.82	1.2	-18	0.8	0.66
O=C(CSc1n[nH]c(-c2ccc(Cl)cc2Cl)n1)Nc1ccccn1	72*	x	0.7	30	0.3	x
Cc1[nH]c(=S)n(CC2CCCO2)c1C (stereo not given)	x	-1.1	x	x	x	-0.16
CCNC(=S)NNC(=O)c1ccc(OC(F)F)cc1	8	-0.54	0.7	27	0.9	x
COc1ccc(N(CC(=O)Nc2cccc(C)c2)S(=O)(=O)c2c(C)n[nH]c2C)cc1	79*	0.0094	0	95*	0.2	x
CC(Cl)C(=O)Nc1ncc(C(F)(F)F)cc1Cl (stereo not given)	10	-0.87	1.2	-20	0.9	x
CCOC(=O)C1CCN(C(=O)CN(c2ccc(OC)cc2)S(=O)(=O)c2c(C)nn(C)c2C)CC1	49	1.7	0.7	31	0.5	-1.6
CN1C(=O)OC(C)(C)C1=O	x	-0.25	x	x	x	x
Cc1ccc(OCCSc2cc(C)nc(N)n2)cc1	25	1.8	0.3	72*	0.8	-1
O=C(CSc1nnc(-c2ccc(Cl)cc2Cl)n1C1CCCCC1)N1CCCC1	38	0.087	0.6	39	0.6	x
N#Cc1c(Cc2cccc3ccccc23)nn(CCO)c1N	x	-1.7	x	x	x	x
Cc1nn(Cc2ccccc2Cl)c(C)c1N	8	x	0.3	75*	0.9	0.026
CCCc1ccc(Oc2cn[nH]c2-c2ccc(O)cc2O)cc1	89*	-0.038	0	96*	0.1	-4.9*
O=C(COc1ccc(-c2ccccc2)cc1)N1CCN(S(=O)(=O)Cc2ccccc2)CC1	53*	-0.71	0.7	29	0.5	x
CCOC(=O)c1ccc(NC(=O)c2nc[nH]c2C(=O)N2CCN(c3ccccc3)CC2)cc1	x	0.35	x	x	x	x
C=CCn1c(SCC(=O)NCCOC)nc2scc(-c3ccco3)c2c1=O	83*	-0.44	0.2	78*	0.2	-1.4
CSc1nc2ccccc2n1Cc1c(Cl)cccc1Cl	56*	1.6	0.5	52*	0.4	x
Cc1c(/C=N/n2cnnc2)c2ccccc2n1C	20	0.66	0.2	77*	0.8	-0.81
Cc1ccc(NC(=O)C2CCN(S(=O)(=O)c3c(C)n[nH]c3C)CC2)nc1	-38	1.8	1.1	-6	1.4	-0.21
CCOC(=O)N1CCN(C2=NC3(CCCCC3)C(C#N)C(=O)N2)CC1 (stereo not given)	0	0.53	1	-1	1	-0.27
CCOC(=O)c1c(NC(=O)c2nn(CC)cc2Br)sc2c1CCCCC2	82*	-0.51	0.6	44	0.2	0.019
O=C(Nc1ccccc1C(=O)N1CCCCC1)C1CCCCC1	56*	-0.33	0.9	6	0.4	-0.058
SMILES	CYP2C9 inh	hDAT+cocaine	CYP2C19 act	CYP2C19 inhib	CYP2C9 activ	D1 allo mod
CC1(C)NC(=O)N(CCSc2ccc(Cl)cc2)C1=O	50*	-1.1	0.1	93*	0.5	x
Cc1cccc(C(=O)N[C@@H]2c3ccccc3C[C@@H]2O)n1	x	-0.25	x	x	x	x
Cc1ccc(NS(=O)(=O)c2ccc(C(=O)N3CCN(c4ccccn4)CC3)cc2)cc1	47	1.1	0.9	12	0.5	x
COc1ccc(S(=O)(=O)N(CC(=O)N/N=C/c2cccs2)c2cc(C)cc(C)c2)cc1OC	60*	0.98	0.5	53*	0.4	x
O=C(N/C=N/O)C1=NOC(CNc2ncc(C(F)(F)F)cc2Cl)C1 (stereo not given)	5	0.33	0.2	77*	0.9	x
COc1cccc2cc(C(=O)N3CCN(c4ccccc4F)CC3)c(=O)oc12	51*	-0.33	0.6	36	0.5	0.74
O=C(CSc1nnc(-c2ccco2)o1)c1ccccc1	14	-0.36	0.9	6	0.9	0.48
Nc1ccc(Sc2nnnn2-c2ccccc2)c(Cl)c1	-7	0.39	0.1	93*	1.1	-0.18
CCC(=O)Nc1cccc(-c2nc3ccccc3o2)c1	22	0.75	0.5	54*	0.8	x
Cc1ccccc1NC(=O)CSc1nc2ccccc2o1	10	-0.34	0.4	59*	0.9	x
O=C1CCCC2=C1C(c1cccs1)n1nc(SCc3ccccc3F)nc1N2 (stereo not given)	x	2.8*	x	x	x	-0.09
Cc1c(/C(O)=C2/C(=O)C(=O)N(CCCN3CCOCC3)C2c2ccncc2)cnn1-c1ccccc1 (stereo not given)	x	x	x	x	x	-0.5
CCOC(=O)c1cc(-c2ccc(F)cc2)n(CC(=O)Nc2nccs2)c1C	x	-1.4	x	x	x	-0.35
CS(=O)(=O)c1ccc(CNC(=O)C2(C(F)(F)F)CC(CCCO)CCCO2)cc1 (stereo not given)	x	0.21	x	x	x	x
O=C(Nc1ccc2c(c1)OCCO2)C1CCCN(S(=O)(=O)c2cccc3nsnc23)C1 (stereo not given)	42	0.18	0.7	32	0.6	x
Cc1ccccc1CSc1nc2n(n1)C(c1cccs1)C1=C(CCCC1=O)N2 (stereo not given)	58*	0.68	0.8	17	0.4	x
c1cc(N2CCCC2)ccc1C(c1nnnn1C1CCCCC1)N1CCOCC1 (stereo not given)	44	-0.31	0.6	40	0.6	0.036
c1cc2c(c(NCc3ccncc3)c1)CCCC2	82*	-0.024	0	97*	0.2	0.15
Cc1ccc(S(=O)(=O)NCC(=O)N(CC(=O)NC2CCCC2)c2ccc3c(c2)OCCO3)cc1	61*	0.68	0.5	48	0.4	-0.11
Cc1nn(C)c(C)c1S(=O)(=O)N1CCCC(C(=O)N2CCN(c3ccc(Cl)cc3)CC2)C1 (stereo not given)	91*	1.2	0.2	84*	0.1	-1.4
O=C(Nc1cccnc1Cl)c1ccc(S(=O)(=O)N2CCCCCC2)cc1	27	x	1.1	-8	0.7	x
O=c1oc(-c2cccnc2)nc2ccccc12	-2	-0.41	0.9	5	1	-4.5*
CCCCCC(C)NC(=O)c1ccoc1C (stereo not given)	x	-0.36	x	x	x	x
COc1ccc(-c2csc(NC(C)c3nc4cc(C(=O)NCCCO)ccc4n3Cc3ccc(C)cc3)n2)cc1 (stereo not given)	x	0.11	x	x	x	x
Cn1c(CSc2ncn[nH]2)nc2ccccc21	-65	-0.68	0.8	25	1.6	x
O=C(Cc1cccs1)NCc1ccc2c(c1)OCO2	38	-0.17	0.1	92*	0.6	1
Cc1ccc(SC(CC(=O)c2ccc(C)cc2)C(=O)O)cc1 (stereo not given)	95*	-0.34	0.6	45	0.1	x
CC1(C)CC(=O)C(C=NCCCn2ccnc2)=C(O)C1	8	-0.47	0.5	48	0.9	-0.083

Screens as filed in PubChem.
